The results in this text go back to the OligoGym collection.
Also: reference of the scale not given here.

The target in the first test is ECH1. Kind of test: pooled miR-30 sensor sort-seq; sequence = guide strand. The following applies: shRNA.
As to TACAGCAGGTTGACCTTGGTGC, the sensor-assay potency score (higher = more potent) was 0.173.

TCTTTGTCTGGGAACACCCGGC had a sensor-assay potency score (higher = more potent) of -0.283.

Regarding TTGGGCTGCAGGATGTCCGAAG, the sensor-assay potency score (higher = more potent) is -0.857.

Take TCTTGTTGAAGCACTCTACCAT: the sensor-assay potency score (higher = more potent) came to 0.331.

The sequence AAGCACTCTACCATCTCTCTCC gave a sensor-assay potency score (higher = more potent) of -0.152.

Sequence TTGGAGCCTGTCAGTCGCCGGG came in with a sensor-assay potency score (higher = more potent) of -1.13.

For the sequence TTGAAGGTCTCCTGGTATCGAG, the sensor-assay potency score (higher = more potent) was -0.974.

Take TCTTGCTGGAAATCTCGGCCGC: the sensor-assay potency score (higher = more potent) is -0.461.

TGTCCATCAGGTCAATACCTGC returned a sensor-assay potency score (higher = more potent) of -1.4.

TGAACATTTTTCCTGCACCAGA: the sensor-assay potency score (higher = more potent) is -1.08.

TTGTGCAGAGGAGCCAGTGAGG showed a sensor-assay potency score (higher = more potent) of -1.37.

The sequence TTGACCAGGCTCTGGTTCCCGA gave a sensor-assay potency score (higher = more potent) of -0.944.

In turn, TCGTCAGCCATCATCTTGCGGG gave a sensor-assay potency score (higher = more potent) of -0.729.

The next test deals with EDDM3B. The description is as above. The following applies: shRNA.
Sequence TTGGACTTAAGTAGTGCTGTTT had a sensor-assay potency score (higher = more potent) of -0.357.

Take TTTCGGAAGCGATCCATCCAGT: the sensor-assay potency score (higher = more potent) is -0.761.

As to TATGCTATCAACATACCCGTCC, the sensor-assay potency score (higher = more potent) was 0.462.

Consider TAGAAAGCACTGAATACTCTAC, for which the sensor-assay potency score (higher = more potent) is -0.181.

TTTGAGAGGATTCTGGACCCAT: the sensor-assay potency score (higher = more potent) turned out to be 0.578.

ATATGCTCGATTTTGTACCATG showed a sensor-assay potency score (higher = more potent) of -1.24.

ATCTTTAGGTCTTCTATGCTAT yielded a sensor-assay potency score (higher = more potent) of -0.978.

For TCAATGTAGTTGAAGCTCCTGC, the sensor-assay potency score (higher = more potent) came to 0.357.

On to TTGCTCTGTACAAGCAGTGTGC, for which the sensor-assay potency score (higher = more potent) was -0.53.

A further test concerns the target EDF1. The description is as above. The following applies: shRNA.
AATAGAATGTTGTTTGTTCTGG yielded a sensor-assay potency score (higher = more potent) of -0.0468.

Take TCTTGGTAATAGAATGTTGTTT: the sensor-assay potency score (higher = more potent) is -1.13.

Consider TTTCGTGGCCAGGTCCTTCTGC, for which the sensor-assay potency score (higher = more potent) is -0.179.

TTTCCAATGTCCTTTCCCCGGA: the sensor-assay potency score (higher = more potent) was -0.772.

As to TGTTCTTGGTAATAGAATGTTG, the sensor-assay potency score (higher = more potent) was -1.17.

For ATTTCTTGGAAGTCTCCACATC, the sensor-assay potency score (higher = more potent) was -1.38.

As for TTGCTCTGCCGACCTTGCTGGA, the sensor-assay potency score (higher = more potent) is -1.14.

The sequence TTTGACAGCAGGAATGGGCTGG yielded a sensor-assay potency score (higher = more potent) of 0.46.

In turn, TCATAGTCCGCGATCACCTGTG showed a sensor-assay potency score (higher = more potent) of 0.11.

The sequence TTCTCATTGATTTTCGTGGCCA showed a sensor-assay potency score (higher = more potent) of -0.538.

TGCAGCTCCTCTGTCTCCCGGT yielded a sensor-assay potency score (higher = more potent) of -0.285.

TTGCGCAGCACCGTCACCGTGT: the sensor-assay potency score (higher = more potent) was -0.348.

In the next test the target is EFCAB6. The test is described as above. The following applies: shRNA.
TTGACTGGCATCTCGTTCCAGA: the sensor-assay potency score (higher = more potent) is -0.455.

TTGAATATACTCTACACGGTGA had a sensor-assay potency score (higher = more potent) of 0.203.

Sequence TAGTTTGTAACAGAAATCCTTA registered a sensor-assay potency score (higher = more potent) of -0.465.

For the sequence TAGTTCTGAATCCGCAACCTTC, the sensor-assay potency score (higher = more potent) is -0.922.
